Reference: the supplement of paper PMC10681739
Over roughly 2,700 sequences, “arbitrary fluorescence units” has its median near 4,100; the highest 2% begin near 54,000. The sample as a whole holds a higher share of the highest values than the screen did.

Target: T1, ETS1 (UniProt P14921)
T1 sequence: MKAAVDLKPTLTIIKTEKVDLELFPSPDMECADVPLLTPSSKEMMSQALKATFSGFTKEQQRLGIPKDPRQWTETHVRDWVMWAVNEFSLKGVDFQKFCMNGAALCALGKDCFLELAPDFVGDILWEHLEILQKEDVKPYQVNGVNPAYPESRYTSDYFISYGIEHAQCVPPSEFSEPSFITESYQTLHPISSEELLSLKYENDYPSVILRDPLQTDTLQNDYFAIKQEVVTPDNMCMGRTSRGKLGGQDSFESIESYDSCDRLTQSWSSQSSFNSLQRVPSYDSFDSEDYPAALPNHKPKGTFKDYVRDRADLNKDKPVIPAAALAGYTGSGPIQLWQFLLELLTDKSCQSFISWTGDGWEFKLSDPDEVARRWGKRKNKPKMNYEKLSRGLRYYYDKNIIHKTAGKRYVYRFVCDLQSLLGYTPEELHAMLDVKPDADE
Assay: ETS1 binding intensity (PBM fluorescence) (arbitrary fluorescence units); higher = stronger binding
Conditions: ETS1 concentration 10 nM
Procedure: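 gcPBM on wild-type 36-bp genomic probes with two neighbouring ETS1 sites (4-24 bp apart). Recombinant human ETS1 (10 nM) was detected with anti-ETS1 antibody fluorescence. Values are medians over 3 replicate spots. The probes sit in constant array flanks that are not printed.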

Sequence | ETS1 binding intensity
GCCGCCGCGTACTTCCGGCCGGAAGAAAGGGCGGGC | 65400
CCCTCCCCTTCCTGCCTGCCCTTCTTCCGGGGCACC | 8020
GATGACCTGCCATTTCCCCAGGAAAGCTGAGACCCC | 201
TTTCTGTCCGTTTCCGACAAACTTCCCGCGCTCTTC | 2630
TGTAGGAGCTTCCTTGCAGCCTCAGGATGCCGAATT | 517
TATCTCCTTCCTGTGTAGCATTGACTTTCCTGTCAG | 14100
CACCCATTTTCACTTCCGCTTCCGGTTGTCACAGGC | 26500
CGGCGGAAGGAGCGGGCGGCGTGAGCGCTTCCGCCG | 811
TATTCAAAGCCCACTTCCTTCCTGTAGCATTCATTC | 6220
TCCACTCTGCGGAAGCCACGTTCATCCTGCCCTGCC | 586
ATCTCACCTTCCTGGTGTCTGGGCTTCCGCAGCTTC | 662
GGGAGGCGGAAAGGGGCGGGACCACTTCCGGCCTAG | 22100
TGCTAAACTTCCCTGGGCCCCATCAGGAAATGTGAA | 185
GGAAAGACGGCAGGAAATGGGGAAGTGGGAGGGAGA | 6220
CTTAGTTTCCTCTGGCGATGCTAAAGAGGAAGTTAC | 2440
CAACAGGAAATACATACCTGTCCTGAGAGGAAGCAC | 7320
TCCTCTTTCCGTTGTGAGCACCCTGCATCCTGGTGG | 3800
CAGGCCGGAAGTACGTGAGAGGAGACTTCCGGCCAC | 31200
GGGGCCGGAAGCTTTCGGATAACAACTTCCGCTCGG | 20100
TCCGCGTCCCCACATCCTCCGGATGCCCAGCGGTTG | 1980

Sequence | ETS1 binding intensity
GCCGGAGACTAGCTTCCGCTTCCGGTGTGAGCGGCC | 26200
AGCATTCCACTTCCTGTCTTGATTCCTGTATTAGAG | 62700
TCCTGCCTCAGGATGCCGGGGGAGGAAGAGGAGCGG | 258
GGATCAGGAAGTCACGACATGGCGACCATCCTGGCT | 1720
TGTGATGTTTCCTCTTGCTGTGGTTTCCTGTCATGG | 4090
GCTCCACCTTCCGGCCCATGGACACGGATGCCGAGG | 16100
CTTCCACATCTTCCTGCAGAGCATCCTGTCTGTGCA | 4230
GCCCACATCCGGCCCCTCCTTGCCCCGGAACCTCCT | 70100
CTGTCACACAGGAAGACCACACAGGAAGACCAGGTG | 1320
GCCCCACTTCCCTCCCGCGGTCACACTTCCGGCGGC | 12500
CCCACTTCCTGCCTCACCCTGAAGATCTTCCGGGCA | 56900
GAGAACTTCCGGCTGCAGTACAACCATTTCCGGGCT | 68300
ATGTAAAGAGGAAGTGACTCATTCTTCCTGGTGGTG | 3720
CCCCACATCCGGTGCGGCGACGCCACTTCCGCCCAC | 78100
AAGACTTCTACTTCCGGAGACTTCCTCATGCCATGC | 33400
CTGATAGGGGAAGTGGGAGTTGACAGGATGGTTTAA | 424
TCGGCCACTTCCGGCGCGCGGGGCGGAAAGCGGGCG | 75800
GTTACTTCCTCTCCCCAGGTCTCTCGGTTTCCTCAT | 23600
CGGCGTCAGCGGAACGGGCGGCTTCCGGCCGCGGCG | 8120
TATGTATTTCCTTATTGCAAAGGGCGGAAACGTGTA | 3980

Sequence | ETS1 binding intensity
CGCCATACCTGGCTTCCGCTTCCGGTGGCTTCTCGT | 28200
TGCCCTGCCTGCTTCCTCCCTTCCTTTCAACCCCAA | 2350
AACCAACAACTTACTTCCTTCCGGGTTTGGTGCAGA | 5690
CCTGGCCGGAAACTGAGCCGTTCACTTCCGCCACCA | 14000
CGTCCCACATCCGCCGACACGCCCCTTCCGGCCTAA | 20000
ATTTGAAGAGCCAGGAAGGAGGAAATGCAGAGTGCA | 287
TTCCGACCGGAAGTGAGAAGAGGAGGAAGTTGGCTG | 64200
ACAGCTTCCGGTTTTGCAAGACAATGCTTCCTTCTC | 87800
AGGAGGAATGGCAGGAAGAGGAAGTGAAACCGACAA | 1690
AGCATCTGCTGGGGGAAACGGAAGCAGCCCAGATGG | 774
CGGCGGCTGCCGGAAAGCCACTTCCGGCCTGCTCCA | 25400
TTCTTGGCCACATCCGTCTCCCGGAACTGCTCCTTC | 8980
CCTACAATTCCTGTTTTGGAGACCGCTTCCGGCAGC | 3700
CGTGAGCGGAAGCGGCGCCATTCGTCTTCCGAGCGC | 6670
TCTCGACTTCCGGTTCACCCAGCATTTCCTCTTCCC | 103000
ATGCAGAAAGTGGGAAGTGAGGAAATGAGGGCAGCG | 232
TTCACCCCACCACTTCCTCATCCTGATCTCAGCTCA | 2880
AGTCTAGTTGCCAGGAAACAGGATGTGGGAGGGACA | 3800
AACCACTTCCGGTGAGTAGCTTCTACTTCCGGAGAC | 135000
TGAAGACGGAAACCTGAGAACACCATTTCCTGTGCT | 4470
